# In PubChem BioAssay (NCATS):
# Inconclusive results are not listed. A number with no mark means an inactive call. Calls of active or inactive are those of the source. Calls follow the shape of the dose curve; as a rule, active = well fitted inhibition curve with a large enough effect; inconclusive = small, poorly fitted or top-dose-only effect; inactive = flat fitted curve, though single readings scatter.
# Experiment: qHTS for differential inhibitors of proliferation of Plasmodium falciparum line Dd2 (AID 1882); also: nearly all actives have a fitted effect of over 65% in size
# Settings: Potency: Plasmodium falciparum Dd2 proliferation inhibition; series mostly up to 28.7 µM; activity change, negative = inhibition: at the top concentration
# Description: NIH Molecular Libraries Probe Production Network [MLPCN]
# NIH National Institute of Allergy and Infectious Diseases [NIAID]
# NIH Chemical Genomics Center [NCGC]
# Assay Provider: Xinzhuan Su, NIAID
# Plasmodium falciparum is a virulent malarial parasite that kills 1-2 million people worldwide each year. Transmitted by mosquitoes, the sporozoite form of the parasite enters the blood stream to infect hepatocytes, where they become merozoites that infect red blood cells (erythrocytes). Within erythrocytes, merozoites begin a […] cycle of growth and division, after which the parasite is released to infect new red blood cells. Gametocytes, which form within erythrocytes as well, circulate in the bloodstream and are ingested by the mosquito, thereby completing the life cycle. To profile malarial isolates for differential chemical responses and to identify inhibitors of malarial growth, an assay that measures P. falciparum growth and replication within erythrocytes was employed. This assay uses a DNA binding fluorescent dye (SYBR Green) to detect parasite DNA following cell lysis. Because mature erythrocytes lack DNA, only Plasmodium-derived DNA is detected. The P. falciparum line Dd2, derived from a malarial isolate from […], was used.
# NCGC Assay Protocol Summary:
# The SYBR Green viability assay was adapted from a method described previously (Plouffe et al., 2008). For screening 3 ul culture medium was dispensed into 1536 well black clear bottom plates (Aurora Biotechnologies) using a Multidrop Combi (Thermo Fisher Scientific Inc.), 23 nL compounds in DMSO were added by a pin tool (Kalypsys), and 5 ul of erythrocytes infected with P. falciparum line Dd2 (0.3% parasitemia, 2.5% hematocrit final concentration) were added. The plates were incubated at 37 C in a humidified incubator in 5% CO2 for 72 h, and 2 ul lysis buffer (20 mM Tris HCl, 10 mM EDTA, […]% saponin, 1.6% triton X, 10X SYBR Green I supplied as 10,000X […] by Invitrogen) was added to each well. The plates were mixed for 25 sec with gentle shaking and incubated overnight at room temperature in the dark. The following morning, fluorescence intensity at 485(14) nm excitation and 535(25) nm emission wavelengths was measured on an EnVision (Perkin Elmer) plate reader. Plate reads were normalized relative to the control inhibitor (0.29 uM artemisinin) and vehicle (DMSO) wells present on each plate and then corrected by an algorithm using vehicle-only control plates at the beginning and end of the compound plate stack.
# Plouffe D, Brinker A, McNamara C, Henson K, Kato N, Kuhen K, Nagle A, Adrian F, Matzen JT, Anderson P, Nam TG, Gray NS, Chatterjee A, Janes J, Yan SF, Trager R, Caldwell JS, Schultz PG, Zhou Y, Winzeler EA. […] Proc Natl Acad Sci U S A. 2008, 105(26), pp 9059-64.
# Potency is read from the fitted curve at half-maximal effect.
SMILES,Potency,"activity change, negative = inhibition [%]"
CN(C)CCOC(C)(c1ccccc1)c1ccccn1 (stereo not drawn),10 µM (active),
CN(C)CC[C@@H](c1ccc(Cl)cc1)c1ccccn1,3.98 µM (active),
O=C1N=C(O)CN1/N=C/c1ccc(-c2ccc([N+](=O)[O-])cc2)o1,,-21.2
CSc1ccc2c(c1)N(CCC1CCCCN1C)c1ccccc1S2 (stereo not drawn),12.6 µM (active),
CCCn1cnc2c1c(=O)n(CCCCC(C)=O)c(=O)n2C,,-10.9
Cc1cc(N)c2ccccc2[n+]1CCCCCCCCCC[n+]1c(C)cc(N)c2ccccc21,2.24 µM (active),
N=c1c[n+](N2CCOCC2)[n-]o1,,-2.25
CC(C)(C(=O)O)c1ccc(C(O)CCCN2CCC(C(O)(c3ccccc3)c3ccccc3)CC2)cc1 (stereo not drawn),,-2.96
CSc1ccc2c(c1)C(N1CCN(C)CC1)Cc1ccccc1S2 (stereo not drawn),8.91 µM (active),
C[C@](N)(Cc1ccc(O)cc1)C(=O)O,,6.71
CCCCCCCCCCCCCCCC(=O)NCCO,,-0.503
C#CCN(C)Cc1ccccc1,,-1.21
C[C@H]1O[C@@H](n2cc(F)c(=O)[nH]c2=O)[C@H](O)[C@@H]1O,,3.1
C=Cc1c(C)c2cc3[nH]c(cc4nc(cc5nc(cc1[nH]2)C(C)=C5CCC(=O)O)C(CCC(=O)O)=C4C)c(C)c3C=C,,-19.2
CCN(CC)CCCC(C)Nc1c2ccc(Cl)cc2nc2ccc(OC)cc12 (stereo not drawn),0.126 µM (active),
COc1ccc(Cl)cc1C(=O)NCCc1ccc(S(=O)(=O)NC(=O)NC2CCCCC2)cc1,,-0.602
Nc1cc(=O)[nH]c(N)n1,,-2.71

SMILES,Potency,"activity change, negative = inhibition [%]"
CNCC(O)c1ccc(O)c(O)c1 (stereo not drawn),,-25.3
COC(=O)C1=C(C)NC(C)=C(C(=O)OC)C1c1ccccc1[N+](=O)[O-],,-25
CC1=C(CC(=O)O)c2cc(F)ccc2/C1=C\c1ccc(S(C)=O)cc1 (stereo not drawn),,-2.88
NC(=O)c1ncn([C@@H]2O[C@H](CO)[C@@H](O)[C@H]2O)n1,,0.043
NC(N)=NCCC[C@H](N)C(=O)O,,-0.757
CC(C(O)c1ccc(O)cc1)N1CCC(Cc2ccccc2)CC1 (stereo not drawn),10 µM (active),
CCN(CC)CCOC(=O)C1(C2CCCCC2)CCCCC1,5.01 µM (active),
CC(CN1c2ccccc2Sc2ccccc21)N(C)C (stereo not drawn),5.01 µM (active),
CC(C)NC[C@H](O)c1ccc(O)c(O)c1,inactive,
CC(C)C(=O)c1c(C(C)C)nn2ccccc12,,-20.2
CCN(CC)CCNC(=O)c1cc(Cl)c(N)cc1OC,,-13.3
CC(=O)OCC(=O)[C@@]1(O)CC[C@H]2[C@@H]3CCC4=CC(=O)CC[C@]4(C)[C@H]3C(=O)C[C@@]21C,,8.27
OCCN1CCN(CCCN2c3ccccc3Sc3ccc(Cl)cc32)CC1,7.94 µM (active),
CN(C)CCCN1c2ccccc2Sc2ccc(Cl)cc21,12.6 µM (active),
CC(C)(C)c1onc(OCP(=O)(O)O)c1CC(N)C(=O)O (stereo not drawn),,2.37
CC1=C(CC(=O)O)c2cc(F)ccc2/C1=C\c1ccc(S(C)(=O)=O)cc1,,-3.28
